Experimental data from PubChem BioAssay (Tox21).
Results filed as inconclusive are left out. Entries that show only a call come without a potency. Calls of active or inactive are those of the source. Calls come from the whole dose curve; as a rule, active = well fitted inhibition curve with a large enough effect in the repeat runs; inconclusive = weak or mixed curves; inactive = no such curve, though single readings can be large or run the other way.

biological target: Cytochrome P450 3A4 (Homo sapiens) (UniProt P08684); assay: Cytochrome P450 Family 3 Subfamily A Member 4 (CYP3A4) small molecule antagonists: luciferase reporter qHTS assay (AID 1671201); details: P450-Glo CYP3A4 enzyme, luciferin luminescence, 1 h; series mostly up to 115 µM; note: nearly all actives have a fitted effect of over 50% in size
How it was run: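 Luminescent readout (RLU) proportional to CYP3A4 activity, from luciferin generated off a proluciferin substrate. Enzyme–substrate mix plus compound 10 min at room temp, NADPH regeneration 1 h, detection reagent 20 min.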
Potency is the fitted concentration of half-maximal effect.

Cytochrome P450 3A4 (Homo sapiens), sequence (P08684 whole entry, looked up): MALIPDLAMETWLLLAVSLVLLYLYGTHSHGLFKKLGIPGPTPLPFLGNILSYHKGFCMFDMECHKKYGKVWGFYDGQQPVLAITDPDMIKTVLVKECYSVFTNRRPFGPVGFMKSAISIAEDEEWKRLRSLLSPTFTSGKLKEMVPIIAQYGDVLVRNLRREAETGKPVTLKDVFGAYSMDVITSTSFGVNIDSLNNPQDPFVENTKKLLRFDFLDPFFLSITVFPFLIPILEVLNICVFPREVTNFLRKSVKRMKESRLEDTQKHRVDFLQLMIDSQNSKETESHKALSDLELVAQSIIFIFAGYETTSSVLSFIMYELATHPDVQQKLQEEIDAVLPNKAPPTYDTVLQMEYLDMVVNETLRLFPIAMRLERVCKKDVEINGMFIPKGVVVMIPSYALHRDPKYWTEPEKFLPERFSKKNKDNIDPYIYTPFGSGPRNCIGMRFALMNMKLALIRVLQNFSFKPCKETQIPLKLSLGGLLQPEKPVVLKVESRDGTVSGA

Compound | Potency | activity change, negative = inhibition
Nc1ccc(Cl)c([N+](=O)[O-])c1 | inactive | 
Cc1ccc(N=Nc2c(O)ccc3ccccc23)c(C)c1 | inactive | 
C=CC(=O)OCCOC1C2CCC1C1CC=CC12 (configuration not stated) |  | -3.35% [at 23.6 µM] (inactive)
O=C1c2ccccc2C(=O)c2c(Cl)cccc21 | inactive | 
Cc1cccc2c1ccc1ccccc12 | inactive | 
S=C1NC=NC2N=CNC12 (configuration not stated) | inactive | 
C=C1C(CCl)(CCl)C2(Cl)C(Cl)C(Cl)C1(Cl)C2(Cl)Cl (configuration not stated) | 0.991 µM (active) | 
CCCCCc1ccc(O)cc1 | inactive | 
CC(C=O)c1ccccc1 (configuration not stated) | inactive | 
CC(Cc1ccc(O)c(O)c1)C(C)Cc1ccc(O)c(O)c1 (configuration not stated) | 35.6 µM (active) | 
CCOc1ccc([N+](=O)[O-])cc1 | 72.1 µM (active) | 
CN[C@H]1CC[C@@H](c2ccc(Cl)c(Cl)c2)c2ccc(S(N)(=O)=O)cc21 | 28.3 µM (active) | 
O=C1CCC/C=C\CCCCCCCCCC1 | 31.7 µM (active) | 
NC(=O)c1ccccc1Cl | inactive | 
CN1CC[C@H](c2c(O)cc(O)c3c(=O)cc(-c4ccccc4Cl)oc23)[C@H](O)C1 | inactive | 
Oc1ccc(Cl)cc1C1CCCC1 | inactive | 
Clc1ccc2c(Cl)ccnc2c1 | inactive | 
CC(C)c1ccc2sc3ccccc3c(=O)c2c1 | inactive | 
C=C1CC[C@H]2O[C@]2(C)CC[C@@H]2[C@@H]1CC2(C)C | inactive | 

Compound | Potency | activity change, negative = inhibition
CC1(C)[C@H]2CC[C@]1(C)C(=O)C2 | inactive | 
C/C=C/C(=O)OCC(C)C | inactive | 
CC(C)C(=O)C(C)C | inactive | 
Nc1cccnc1N | inactive | 
O=S(=O)(c1ccc(OCc2ccccc2)cc1)c1ccccc1O | inactive | 
CCn1c2ccccc2c2ccccc21 | inactive | 
CC(C)(C)c1cc(CCC(=O)OCCSCCOC(=O)CCc2cc(C(C)(C)C)c(O)c(C(C)(C)C)c2)cc(C(C)(C)C)c1O | 4.9 µM (active) | 
CCN(CCC#N)c1ccc(N=Nc2ccc([N+](=O)[O-])cc2)cc1 | inactive | 
Nc1ccc(F)c([N+](=O)[O-])c1 | inactive | 
CCCCCCCCCCCCS(=O)(=O)Cl |  | -1.36% [at 23.6 µM] (inactive)
CCC(C)(C)c1ccc(CC(C)CN2C[C@@H](C)O[C@@H](C)C2)cc1 (some centres not stated) | inactive | 
CCOC(=O)C1=NN(c2ccc(Cl)cc2Cl)C(C)(C(=O)OCC)C1 (configuration not stated) | 35.6 µM (active) | 
CCOC(=O)OC(=O)OCC | inactive | 
CC1=C(/C=C/C(C)=C/C=C/C(C)=C\C(=O)O)C(C)(C)CCC1 | 22.5 µM (active) | 
C/C(=C\c1ccc(C(=O)O)cc1)c1ccc2c(c1)C(C)(C)CCC2(C)C | inactive | 
C1=CCCC1 | inactive | 
CCOC(=O)[C@H](C)O | inactive | 
O=C1OC(=O)c2cc(-c3ccc4c(c3)C(=O)OC4=O)ccc21 | inactive | 
